The text below walks through data of PubChem BioAssay (EPA / NIEHS).

The structures appear in SMILES notation. Active and inactive are the calls of the source. Rule for the calls: active = hit-call score of the fitted dose curve at least 0.9, where 1 is the maximum; inactive = score below 0.9.

This test is described as follows: CCTE_Deisenroth_5AR_NBTE_acceptor: CCTE's 5alpha-reductase NanoBRET Target Engagement Assay - Autofluorescence Screen, Deisenroth Lab (AID 2284321).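 Note: compound fluorescence in the acceptor channel under 460 nm excitation flags autofluorescence artifacts.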 The note with it: actives raise or lower the signal. As to the method:
CCTE_Deisenroth_5AR NBTE (5alpha-reductase NanoBRET Target Engagement Assay) is a cell-based, single-readout assay that uses HEK293T, a human kidney cell line, with measurements taken at 5 hours after chemical dosing in a 384 well plate. This assay includes a primary and secondary screen as well as an autofluorscence screen.CCTE_Deisenroth_5AR NBTE_acceptor is one of four assay components measured from the CCTE_Deisenroth_5AR NBTE assay. It is designed to make measurements of resonant fluorescence generated by bioluminescent energy transfer to a target fluorophore, as detected by fluorescence intensity emission signals using spectrometry technology.Data from the assay component CCTE_Deisenroth_5AR NBTE_acceptor was analyzed into 1 assay endpoint. This assay endpoint, CCTE_Deisenroth_5AR NBTE_acceptor, was analyzed with bidirectional fitting relative to DMSO as the negative control and baseline of activity. Using a type of inducible reporter, gain or loss-of-signal activity can be used to understand changes in the acceptor fluorescence as related to 5alpha-reductase catalytic function. Furthermore, this assay endpoint can be referred to as a secondary readout, because this assay has produced multiple assay endpoints where this one serves an artifact detection function.
Chemicals from the blinded ToxCast library were diluted 1000-fold in DMSO to an assumed nominal concentration of 100 uM. Samples were scanned in three independent runs (n=3) on a multi-mode plate reader at a fixed excitation wavelength of 460 nm with emission filter set at […]. For reference, tracer was included at DMSO-solubilized concentrations of 100 uM (the top tested concentration for each test chemical) and 600 nM (the final working concentration of the tracer probe).
(In general: BRET reads energy transfer from a luciferase to a nearby fluorophore.)
The AC50 is the concentration giving half of the maximal activity seen. As to `O=c1c(O)c(-c2ccc(O)c(O)c2)oc2cc(O)cc(O)c12`, the AC50 was 23.3 µM (active).

In the case of `C1CCC(SSC2CCCCC2)CC1`, the outcome was inactive. The same measure, in the same setting: for `COc1cc(S(=O)(=O)O)c(C)cc1N=Nc1c(O)ccc2cc(S(=O)(=O)O)ccc12` the value was “inactive”. The same measure, in the same setting: for `COc1cc(-c2nc(NC(=O)c3cc4cc(C)cc(C)c4n3CC(=O)O)sc2CCC2CCCCC2)c(OC)cc1Cl` the value was “inactive”; for `CC=Cc1ccc(O)c(OC)c1`, “inactive”. As for `COc1ccc(C)cc1N`, the compound was called inactive.

Regarding `CCCCOC(=O)CCCCCCCCC(=O)OCCCC`, the compound was classed as inactive. With `OC[C@@H](O)[C@@H](O)[C@H](O)[C@H](O)CO`, the compound was classed as inactive. The same measure, in the same setting: for `CCCCCCCCCCC` the value was “inactive”; for `Oc1ccc2ccccc2c1N=Nc1ccccc1`, “inactive”.
